The text below walks through data of PubChem BioAssay.

Results filed as inconclusive are left out. Calls of active or inactive are those of the source.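 The calls were made as follows, unless noted: active = viability at or below 10% of carrier control in both of two separate runs; inconclusive = viability at or below 10% in only one of the two runs; inactive = the rest.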

Usually viability stands for a read-out of living cells in per cent, often relative to untreated cells. Usually inhibition stands for the drop in the measured response relative to a control, in per cent.

Assay [1] can be described thus: reducers of endogenous Her2 protein level, primary screen, SKBR3 breast tumor cells, AlphaScreen, ATP viability (AID 461;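 active = Her2 level under about 52% in both replicate screens, with viability over 70% of control, limit read from the data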;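 as to Her2 level: lower value means less Her2 protein in the cells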;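 as to viability: percent of carrier control wells set as 100% viability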). The note with it: 18-24 h, measured here: SKBR3 viability, ATP luminescence, at 10 µM.
Assay [2] has as its target Receptor tyrosine-protein kinase erbB-2 (Homo sapiens) (UniProt P04626). The description is as above. Particulars: 18-24 h, at 10 µM, stronger effect = lower value.
Assay [3] can be described thus: SK-BR-3 cell growth inhibitors, pilot screen, 24 h, human (AID 572).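 Also: compound exposure lasted between 18 and 24 h rather than exactly 24 h; 100% = carrier-treated control wells.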 Particulars: SK-BR-3 viability, CellTiter-Glo luminescence, at 10 µM, stronger effect = lower value. For orientation: ATP-based viability assays read luminescence as a measure of living cells.
Assay [4] is described as follows: HUVEC growth inhibition – cell-based, human, primary screen (AID 575;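 active = viability at or below 30% in both replicate assays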;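 also: 100% = median of untreated cell wells with 0.1% DMSO on each plate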). The note with it: HUVEC proliferation, CellTiter-Glo luminescence, 72 h; at 10 µM; stronger effect = lower value.
Assay [5] is described as follows: growth inhibitors of H69AR lung tumor, primary screen, human, duplicate replicates (AID 580;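 active = viability at or under a set limit in both replicates, limit being median viability minus 3 SD, cut at about 48% in these data, passing the limit was not always enough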;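 also: 100% = mean luminescence of untreated wells and 0% = no signal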). The note with it: H69AR lung tumor cells viability, ATP luminescence, 72 h; at 10 µM; stronger effect = lower value.
The nature of assay [6]: reversal of MRP1-mediated doxorubicin resistance, pilot screen, H69AR cells, doxorubicin co-treatment (AID 601;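 active = viability loss from added drug above about 55%, and viability with drug at most 40%, in both replicates, limit read from the data, passing the limit was not always enough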). Particulars: CellTiter-Glo, 72 h, at 10 µM; for differential viability (reversal): stronger effect = higher value.
A short description of assay [7]: 384-well plate pilot, post-Golgi transport modulator project, inhibition of yeast transport mutant growth (AID 636; in the data active = inhibition above about 31%). Particulars: absorbance 615 nm, about 18 h, stronger effect = higher value.
Assay [8] can be described thus: growth suppression of yeast trafficking mutant, preliminary HTS, modulators of trafficking downstream of Golgi apparatus project, 1536-format plate, OD 615 nm (AID 637; in the data active = inhibition above about 30%). Particulars: yeast transport mutant growth, absorbance 615 nm, 18 h; stronger effect = higher value.
Assay [9] can be described thus: OD615 S. cerevisiae growth inhibition, permissive medium, pilot counter-assay, permissive growth control for S. cerevisiae lifespan shortening project (AID 705;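 active = growth inhibition above 25% in both replicates, a cutoff set 3 SD above the mean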). The note with it: OD615, 24 h, at 10 µM, stronger effect = higher value.
The nature of assay [10]: Restrictive medium S. cerevisiae growth inhibition, OD615, pilot screen of yeast lifespan reduction project, restrictive growth control (AID 706;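 active = growth inhibition above a set limit, 3 SD over mean compound inhibition, in both replicates, cut at about 43% in these data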;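 also: modified DeaD lifespan yeast strain shifted to restrictive glucose medium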). Particulars: OD615, 48 h, at 10 µM, stronger effect = higher value.
Assay [11] in a line: viability gain of MRP-1-high H69AR cells under doxorubicin, pilot screen, MRP-1 activator project, CellTiter-Glo, duplicate (AID 807;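 active = viability increase at or above a cutoff of the median across tested compounds plus 3 SD, cut at about 8.5% in these data, passing the limit was not always enough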;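 also: compound pretreatment 18-22 h then 72 h combined with doxorubicin; 0% = doxorubicin alone and 100% = vehicle without doxorubicin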). Particulars: H69AR viability with doxorubicin, CellTiter-Glo luminescence; at 10 µM; stronger effect = higher value.
Assay [12] in a line: growth suppression of beta-catenin knockout HCT116, pilot screen, human colon tumor cells (AID 823;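 active = cell viability at or below a set limit in both duplicate runs, the limit being the all-compound median minus 4 SD, cut at about 23% in these data, passing the limit was not always enough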;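 also: 0% = wells killed by 20 µM Hyamine and 100% = untreated DMSO cell wells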). The note with it: CellTiter-Glo, 60 h, at 10 µM, stronger effect = lower value.
Assay [13] is described as follows: growth suppression of PTEN-deleted HCT116, pilot screen, cell-based, HCT116 clonal line, CellTiter-Glo (AID 824;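 active = viability at or below 27.92% in each of two runs, the all-compound median minus 4 SD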;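 also: 0% = 20 µM Hyamine control and 100% = vehicle cell control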). Particulars: 60 h, at 10 µM, stronger effect = lower value.
Assay [14] in a line: inhibitors of the yeast RAM network, pilot screen, dse1pr::URA3 reporter, 5-FOA selection (AID 869;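 active = inhibition over a set limit, the all-compound mean plus 3 SD, in both replicate runs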;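 also: 0% = DMSO wells with no growth and 100% = 10 µM 1-NA-PP1 with full growth; RAM network block rescues cells from 5-FOA so hits raise OD615 growth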). The note with it: S. cerevisiae dse1pr::URA3 5-FOA growth, OD615, 2 d; at 10 µM; stronger effect = higher value; strain carries analog-sensitive mutant Cbk1 kinase.
A short description of assay [15]: RAM signaling pathway blockade in yeast – S. cerevisiae, Pdr1DBD-CYC8 efflux-inhibited sensitized strain, primary screen (AID 1298;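 active = RAM network inhibition above 8.4% in each of two replicates, 3 SD over the compound average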;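 also: 0% = DMSO untreated cells without growth and 100% = 10 µM 1-NA-PP1 full growth; higher means more yeast growth rescued from 5-FOA killing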). The note with it: S. cerevisiae cbk1-as DSE1-URA3 strain, 5-FOA growth OD615, 2 d; at 50 µM; stronger effect = higher value.
[16] abbreviates: H69AR cells + 2 uM doxorubicin, measured here: viability with 2 uM doxorubicin, stronger effect = lower value.
Where [17] appears, read: H69AR cells, compound alone cytotoxicity.

Chain of Receptor tyrosine-protein kinase erbB-2 (Homo sapiens) (P04626 whole entry, looked up): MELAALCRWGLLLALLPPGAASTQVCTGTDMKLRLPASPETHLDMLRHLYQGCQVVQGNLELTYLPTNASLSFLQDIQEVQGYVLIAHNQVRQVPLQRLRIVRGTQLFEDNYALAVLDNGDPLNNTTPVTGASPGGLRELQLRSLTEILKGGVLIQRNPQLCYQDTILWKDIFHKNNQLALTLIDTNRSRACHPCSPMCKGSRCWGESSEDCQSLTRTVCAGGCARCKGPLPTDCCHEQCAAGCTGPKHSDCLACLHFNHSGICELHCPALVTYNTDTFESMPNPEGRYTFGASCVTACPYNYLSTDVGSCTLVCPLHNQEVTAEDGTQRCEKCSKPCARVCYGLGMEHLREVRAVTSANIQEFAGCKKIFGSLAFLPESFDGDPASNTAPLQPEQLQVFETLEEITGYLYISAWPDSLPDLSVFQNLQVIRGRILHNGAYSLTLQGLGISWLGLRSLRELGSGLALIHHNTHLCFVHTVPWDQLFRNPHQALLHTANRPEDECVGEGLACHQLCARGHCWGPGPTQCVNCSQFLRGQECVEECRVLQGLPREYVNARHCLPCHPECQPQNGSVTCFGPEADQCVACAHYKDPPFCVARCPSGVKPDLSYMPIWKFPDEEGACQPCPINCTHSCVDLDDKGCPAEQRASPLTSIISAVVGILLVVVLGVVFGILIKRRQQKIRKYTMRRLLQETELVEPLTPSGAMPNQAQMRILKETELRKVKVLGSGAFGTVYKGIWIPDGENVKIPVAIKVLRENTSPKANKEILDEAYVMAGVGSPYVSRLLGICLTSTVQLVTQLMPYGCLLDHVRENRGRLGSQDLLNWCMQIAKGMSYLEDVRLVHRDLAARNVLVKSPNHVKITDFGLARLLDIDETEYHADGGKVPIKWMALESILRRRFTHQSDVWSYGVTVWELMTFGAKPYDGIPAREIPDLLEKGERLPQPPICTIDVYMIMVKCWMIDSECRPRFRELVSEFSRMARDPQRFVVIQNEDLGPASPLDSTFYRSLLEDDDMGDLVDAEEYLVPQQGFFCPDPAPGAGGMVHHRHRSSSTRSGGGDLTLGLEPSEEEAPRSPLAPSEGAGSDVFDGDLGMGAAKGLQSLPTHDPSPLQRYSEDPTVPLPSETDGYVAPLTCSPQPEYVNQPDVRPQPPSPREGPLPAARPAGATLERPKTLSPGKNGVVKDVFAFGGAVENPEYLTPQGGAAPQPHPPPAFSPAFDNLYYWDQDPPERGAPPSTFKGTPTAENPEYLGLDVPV

Take `O=C(C1COc2ccccc2O1)N1CCCC1` (stereo not given): the viability in assay [1] was 80%; in assay [3] it was 80% (inactive); in assay [4], 86.8% (inactive); in [5] it was 94.8% (inactive); in assay [6] (setting [16]) it was 93.1%; in assay [6] (setting [17]), 94.8%. Further, the viability in [12] was 105% (inactive); in assay [13], 96.9% (inactive). The Her2 level in [2] was 112% (inactive). Moreover, the differential viability (reversal) in assay [6] (H69AR cells + 2 uM doxorubicin) was 1.71% (inactive). The inhibition in assay [7] is -1.41% (inactive); in assay [8], -10.2% (inactive); in [14], 2.62% (inactive). Also, the growth inhibition in [9] is -16.3% (inactive); in [10], -10.1% (inactive). The viability increase in [11] was -0.88% (inactive). In assay [15], the RAM network inhibition is -0.78% (inactive).

In the case of `c1ccc2c(c1)nc(NCCN1CCOCC1)c1nncn12`, the viability in assay [1] is 92%; in [3], 92% (inactive); in [4], 109% (inactive); in assay [5], 94.7% (inactive); in [6] (setting [16]), 85.9%; in assay [6] (setting [17]) it was 94.7%. Also, the viability in [12] and in assay [13] was 103% (inactive) throughout. Moreover, in [2], the Her2 level was 102% (inactive). For the same compound, the differential viability (reversal) in assay [6] (H69AR cells + 2 uM doxorubicin) was 8.78% (inactive). In addition, the inhibition in [7] was -1.67% (inactive); in assay [8] it was 2.5% (inactive); in assay [14], -0.055% (inactive). Also, the figures for the growth inhibition in [9] and in assay [10] were -10.4% (inactive) and -3.62% (inactive), respectively. Besides, the viability increase in [11] is 1.59% (inactive). For the same compound, in assay [15], the RAM network inhibition is -0.1% (inactive).

On to `Cc1nc2c(-c3ccccc3)c(C)nn2c(C)c1CCC(=O)NCc1ccco1`, for which the viability was 101% in assay [1]; 101% (inactive) in assay [3]; 88.2% (inactive) in [4]; 90.8% (inactive) in assay [5]; 76.6% in assay [6] (setting [16]); 90.8% in assay [6] (setting [17]). For the same compound, the viability in [12] was 98.9% (inactive); in assay [13], 101% (inactive). For the same compound, in [2], the Her2 level was 100% (inactive). The differential viability (reversal) in assay [6] (H69AR cells + 2 uM doxorubicin) was 14.2% (inactive). Also, the values for the inhibition in [7], in assay [8] and in assay [14] were -0.9% (inactive), -2.5% (inactive) and 1.4% (inactive), respectively. The growth inhibition was -4.98% (inactive) in assay [9] and 5.46% (inactive) in [10]. Also, the viability increase in assay [11] is -3.51% (inactive). In [15], the RAM network inhibition was 5.36% (inactive).

Regarding `CCCCN(C)C(=O)c1ccc(CS(=O)(=O)c2ccccc2C)o1`, the viability in assay [1] is 93%; in [3] it was 93% (inactive); in assay [4], 120% (inactive); in assay [5], 81.3% (inactive); in assay [6] (setting [16]) it was 87.2%; in assay [6] (setting [17]), 81.3%. For the same compound, the viability in assay [12] was 93.8% (inactive); in assay [13], 91.7% (inactive). The Her2 level in assay [2] is 86.5% (inactive). Moreover, in assay [6] (H69AR cells + 2 uM doxorubicin), the differential viability (reversal) is -5.93% (inactive). Besides, the results for the inhibition in [7], in assay [8] and in assay [14] were 1.28% (inactive), -2.17% (inactive) and -0.45% (inactive), respectively. Moreover, the figures for the growth inhibition in [9] and in assay [10] were 6.16% (inactive) and 14.7% (inactive), respectively. Besides, the viability increase in [11] was -1.67% (inactive). Besides, in [15], the RAM network inhibition was 3.61% (inactive).

Take `COCCN(CCOC)Cc1c(C)[nH]c2ccccc2c1=O`: the viability in [1] is 96.5%; in assay [3], 96.5% (inactive); in [4], 105% (inactive); in assay [5], 89.4% (inactive); in [6] (setting [16]) it was 93.8%; in [6] (setting [17]), 89.4%. Also, the viability was 92.1% (inactive) in assay [12] and 91.3% (inactive) in assay [13]. Moreover, the Her2 level in assay [2] is 98% (inactive). The differential viability (reversal) in assay [6] (H69AR cells + 2 uM doxorubicin) is -4.47% (inactive). Further, the inhibition in assay [7] is 1.28% (inactive); in [8], -7.5% (inactive); in [14], 1.22% (inactive). The results for the growth inhibition in [9] and in assay [10] were -0.675% (inactive) and -3.83% (inactive), respectively. Besides, the viability increase in [11] is -2.47% (inactive). Besides, the RAM network inhibition in assay [15] is 3.31% (inactive).

In the case of `COc1ccc(S(=O)(=O)NCc2ccc3c(c2)OCO3)cc1C(=O)O`, the viability in [1] was 96.5%; in assay [3], 96.5% (inactive); in assay [4], 109% (inactive); in assay [5], 90.1% (inactive); in assay [6] (setting [16]), 93.4%; in assay [6] (setting [17]), 90.1%. For the same compound, the viability in assay [12] is 96.9% (inactive); in assay [13], 95.4% (inactive). Also, the Her2 level in assay [2] is 84.5% (inactive). In addition, the differential viability (reversal) in assay [6] (H69AR cells + 2 uM doxorubicin) is -3.31% (inactive). The values for the inhibition in assay [7], in assay [8] and in [14] were -4.36% (inactive), -0.33% (inactive) and 1.89% (inactive), respectively. Further, the values for the growth inhibition in assay [9] and in [10] were -4.53% (inactive) and -6.08% (inactive), respectively. In addition, the viability increase in assay [11] is -0.34% (inactive). The RAM network inhibition in assay [15] was 5.84% (inactive).

For `CCOC(=O)N1CCC(NC(=O)c2cnn3ccccc23)CC1`, the viability is 112% in assay [1]; 112% (inactive) in assay [3]; 86% (inactive) in assay [4]; 87.1% (inactive) in assay [5]; 85.9% in assay [6] (setting [16]); 87.1% in assay [6] (setting [17]). The viability in assay [12] was 108% (inactive); in assay [13], 99.9% (inactive). Moreover, in assay [2], the Her2 level was 123% (inactive). In addition, the differential viability (reversal) in [6] (H69AR cells + 2 uM doxorubicin) was 1.21% (inactive). Moreover, the inhibition in assay [7] is -1.2% (inactive); in [8], 3.67% (inactive); in assay [14], 0.135% (inactive). For the same compound, the growth inhibition in assay [9] was -12.9% (inactive); in [10] it was -10.7% (inactive). In [11], the viability increase was -1.34% (inactive). For the same compound, the RAM network inhibition in assay [15] was 2.01% (inactive).

For `COc1ccccc1S(=O)(=O)Cc1ccc(C(=O)N2CCN(c3ccc(C)cc3)C(C)C2)o1` (stereo not given), the viability is 82.5% in [1]; 82.5% (inactive) in assay [3]; 52.4% (inactive) in assay [4]; 7.92% (active) in assay [5]; 56.3% in [6] (setting [16]); 7.92% in assay [6] (setting [17]). The viability in [12] is 43.2% (inactive); in assay [13], 36.8% (inactive). In addition, the Her2 level in [2] was 64.5% (inactive). Besides, the differential viability (reversal) in assay [6] (H69AR cells + 2 uM doxorubicin) is -48.4% (inactive). Besides, the inhibition in assay [7] is -1.07% (inactive); in [8] it was 1.64% (inactive); in assay [14] it was 0.41% (inactive). Moreover, the growth inhibition in [9] is 4.27% (inactive); in assay [10], -15.2% (inactive). In addition, the viability increase in [11] is -6.26% (inactive). For the same compound, in assay [15], the RAM network inhibition is 5.28% (inactive).

Regarding `Nc1nc2n(n1)C(c1c(F)cccc1Cl)CC(c1ccc(F)cc1)N2` (stereo not given), the viability is 102% in assay [1]; 102% (inactive) in [3]; 103% (inactive) in assay [4]; 86.2% (inactive) in assay [5]; 89.6% in assay [6] (setting [16]); 86.2% in assay [6] (setting [17]). Besides, the viability is 89.7% (inactive) in assay [12] and 86.9% (inactive) in assay [13]. Also, the Her2 level in assay [2] was 91.5% (inactive). In assay [6] (H69AR cells + 2 uM doxorubicin), the differential viability (reversal) is -3.43% (inactive). Besides, the figures for the inhibition in [7], in assay [8] and in assay [14] were -5.2% (inactive), 0.33% (inactive) and 0.17% (inactive), respectively. For the same compound, the growth inhibition in [9] was -4.67% (inactive); in [10], 0.29% (inactive). Besides, the viability increase in [11] was -2.4% (inactive). Moreover, in [15], the RAM network inhibition is 3.18% (inactive).

As for `Cc1cc(C)nc(SCc2csc(N)n2)n1`, the viability is 89.5% in [1]; 89.5% (inactive) in assay [3]; 89.6% (inactive) in assay [4]; 90.1% (inactive) in [5]; 94.1% in assay [6] (setting [16]); 90.1% in assay [6] (setting [17]). Besides, the viability in [12] was 105% (inactive); in assay [13] it was 99.6% (inactive). Moreover, the Her2 level in assay [2] was 85% (inactive). For the same compound, the differential viability (reversal) in [6] (H69AR cells + 2 uM doxorubicin) is -4.05% (inactive). The inhibition in assay [7] was -0.26% (inactive); in [8] it was -2.67% (inactive); in assay [14], 0.605% (inactive). Also, the growth inhibition in [9] is 3.96% (inactive); in [10], 14.9% (inactive). In addition, the viability increase in [11] is 1.21% (inactive). In addition, the RAM network inhibition in [15] is 4.19% (inactive).
